# Results from PubChem BioAssay (NCATS).
# Results filed as inconclusive are left out. Values without a mark were called inactive. The source made the active and inactive calls. The call rests on the fitted dose curve; in most records, active means well fitted cell-killing curve with a large enough effect; inconclusive means small, poorly fitted or top-dose-only effect; inactive means flat fitted curve, though single readings scatter.
# Assay: Cellular viability qHTS for adrenocortical cancer (ACC) cell line NCI-H295R (AID 1963990); further: nearly all actives have a fitted effect of over 60% in size;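 on activity change, negative = viability loss: 0% = DMSO only wells and -100% = full killing with cytotoxic reference compound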
# Conditions: CellTiter-Glo ATP luminescence, 48 h; series mostly up to 46.1 µM; activity change, negative = viability loss: at the top concentration
# How it was run: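 Readout: CellTiter-Glo luminescence, 20 min RT. Exposure: 48 h, 37C/5% CO2. Cells: NCI-H295R, ITS-DMEM serum-free. Range: up to 46 uM. Analysis: 4PL fit, IC50 plus efficacy.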
# Potency means the concentration at half of the fitted maximal effect.
SMILES,"activity change, negative = viability loss",Potency
CCNC(=O)CCC/C=C\C[C@@H]1[C@@H](/C=C/C(O)CCc2ccccc2)[C@@H](O)C[C@@H]1O (stereo partly drawn),4.25%,–
CN(C)C/C=C/C(=O)Nc1ccc(C(=O)N2CCC[C@@H](Nc3ncc(Cl)c(-c4c[nH]c5ccccc45)n3)C2)cc1,–,10 µM (active)
NC1CCN(c2cccc(Cl)n2)CC1,-6.89%,–
CC[C@@]1(O)C(=O)OCc2c1cc1n(c2=O)Cc2c-1nc1cc(F)c(C)c3c1c2[C@@H](N)CC3,–,5.01 µM (active)
O=C(NC[C@H](O)CN1CCc2ccccc2C1)c1ccnc(NC2CCC2)c1,-7.58%,–
CCOC(=O)NNc1nncc2ccccc12,-5.6%,–
CC1CC(OC(=O)c2ccccc2O)CC(C)(C)C1 (stereo not drawn),-7.11%,–
C=CC(=O)Nc1cccc(Oc2nc(Nc3ccc(N4CCN(C)CC4)cc3)nc3ccsc23)c1,–,5.01 µM (active)
CC(/C=C1\SC(=S)N(CC(=O)O)C1=O)=C\c1ccccc1,-11.8%,–
O=C(NO)c1ccc(C2=Nc3ccccc3Oc3ccccc32)cc1,–,5.01 µM (active)
c1cnc(N2CCN(Cc3ccc4c(c3)OCO4)CC2)nc1,-12.3%,–
COc1cc(O)cc(O)c1,-1.22%,–
N#Cc1c(N)nc(N)nc1N[C@H](c1nc2c(F)ccc(Cl)c2c(=O)n1-c1cccnc1)C1CC1,–,22.4 µM (active)
Cc1c(F)ccc(C(=O)Nc2cc([N+](=O)[O-])ccc2N2CCN(C)CC2)c1Cl,0.204%,–
CN1CC[C@@H](NC(=O)Nc2ccc(C#N)cc2)C[C@@H]1c1nc2ccccc2[nH]1,6.73%,–
CCCC(=O)O[C@]1(C(=O)CC)CC[C@H]2[C@@H]3CCC4=CC(=O)CC[C@]4(C)[C@H]3[C@@H](O)C[C@@]21C,-6.35%,–
Nc1ccc(S(=O)(=O)NCc2ccccc2)cc1,-19.1%,–
CC1CCc2c(N3CCC(O)CC3)c(F)cc3c(=O)c(C(=O)O)cn1c23 (stereo not drawn),3.19%,–
CO[C@@H]1[C@@H](O)[C@H](O)[C@@H](n2c3c(Cl)cccc3c3c4c(c5c6cccc(Cl)c6[nH]c5c32)C(=O)NC4=O)O[C@H]1CO,–,5.62 µM (active)
CCN1CCN(Cc2ccc(NC(=O)c3ccc(C)c(/C=C/c4cnc5[nH]ccc5c4OC)c3)cc2C(F)(F)F)CC1,–,6.31 µM (active)
CCN(c1cc(-c2ccc(CN3CCOCC3)cc2)cc(C(=O)NCc2c(C)cc(C)[nH]c2=O)c1C)C1CCOCC1,-6.4%,–
CCOC(=O)N[C@@H]1CC[C@@H]2[C@@H](C1)C[C@H]1C(=O)O[C@H](C)[C@H]1[C@H]2/C=C/c1ccc(-c2cccc(F)c2)cn1,-19%,–
Nc1ccc(C(=O)OCC(O)CO)cc1 (stereo not drawn),-2.29%,–
CC(C)(C)NC(=O)c1cncn1C1CCN(c2ccc(-c3nnc(C(F)(F)F)o3)cn2)CC1,–,2.82 µM (active)
CN[C@@H]1[C@H](O[C@H]2[C@H](O[C@@H]3[C@@H](O)[C@H](O)[C@@H](N=C(N)N)[C@H](O)[C@H]3N=C(N)N)O[C@@H](C)[C@]2(O)C=O)O[C@@H](CO)[C@H](O)[C@H]1O,7.49%,–
CC(C)n1cc(-c2ccc3c(c2)N(C)CC3)c2c(NS(=O)(=O)c3ccn(C)n3)ccnc21,1.08%,–
CC1c2cccc(O)c2C(O)=C2C(=O)C3(O)C(O)=C(C(N)=O)C(=O)C(N(C)C)C3C(O)C21 (stereo not drawn),-0.846%,–
S=c1[nH]c2ccccc2s1,-10.7% [at 92.7 µM],–
